# Data published in PubChem BioAssay AID504832 (National Center for Advancing Translational Sciences (NCATS), 2011).
# The whole screen tested about 310,000 compounds, of which about 18,000 (5.8%) were called active. About 22% were inconclusive and are not listed. The entries come from a sample that favours actives as a whole. Values without a mark were called inactive. Calls follow the shape of the dose curve; as a rule, active = well fitted inhibition curve with a large enough effect; inconclusive = small, poorly fitted or top-dose-only effect, or another doubt; inactive = no such curve, though single readings can be large or run the other way.
# Test: Primary qHTS for delayed death inhibitors of the malarial parasite plastid, 48 hour incubation
# Conditions: P. falciparum luciferase growth in erythrocytes; series mostly up to 28.7 µM; activity change, negative = inhibition: at the top concentration
# Outline: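 Luminescence readout; reporter = integrated firefly luciferase in P. falciparum. RBC culture at 2% hematocrit, 0.1% parasitemia final, 37 C/5% CO2; decreased signal taken as growth inhibition.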
# % is scaled to controls: 0 for no effect and ±100 for the full control effect; potency is read from the fitted curve at half-maximal effect.
SMILES,"activity change, negative = inhibition",Potency
Cn1ncc2c(N3CCCCC3)nc(NCCCO)nc21,1.55%,
Cc1cc(N2C(=O)C3CCCN3C2c2ccc(Cl)c(Cl)c2)no1 (stereo not given),2.43%,
CCOC(=O)c1ccccc1NC(=O)COC(=O)C(Cc1c[nH]c2ccccc12)NC(C)=O (stereo not given),15.1%,
CCN(CC(=O)NCC(=O)Nc1cccc(C)c1C)Cc1ccccc1,-14.2%,
O=C1CC(N2CCN(C(c3ccccc3)c3ccccc3)CC2)C(=O)N1 (stereo not given),-29.3%,
CC(=O)Nc1ccc(NC(=O)CCN2C(=O)C3CC=CCC3C2=O)cc1 (stereo not given),-5.38%,
CCn1c(SCC(=O)NC2CC2)nnc1-c1ccccn1,-6.85%,
COc1ccc(S(=O)(=O)NCc2ccc(C(=O)N(C)Cc3ccco3)cc2)cc1,-0.0888%,
Cc1ccc(N(C(=O)c2snc(C(N)=O)c2N)C(C(=O)NCC2CCCO2)c2c[nH]c3ccccc23)cc1 (stereo not given),,7.38 µM (active)
CC(C)c1ccc(N(C(=O)c2ccco2)C(C(=O)NC2CCCC2)c2cccnc2)cc1 (stereo not given),,9.28 µM (active)
CCc1cccc(NC(=O)COC(=O)c2cc(=O)c3ccccc3o2)c1,22.4%,
CCC(C(=O)NCc1ccc(OC)cc1)n1nc(C)n2c(cc3occc32)c1=O (stereo not given),-0.531%,
COc1ccc(C(=O)NCC(=O)N/N=C/c2cccnc2)cc1,20.6%,
O=C(Nc1ccccc1N1CCOCC1)c1ccncc1,-23.9%,
CN(Cc1c(F)cccc1Cl)C(=O)CNC(=O)c1ccc2c(c1)OCO2,24.5%,
COc1ccc(Cc2nnc(NC(=O)c3cc(OC)c(OC)c(OC)c3)s2)cc1OC,-0.338%,
CCCN(C(=O)c1nc2nccc(C)n2n1)c1c(N)n(Cc2ccccc2)c(=O)[nH]c1=O,-14%,
COCCn1c(SCc2nc3cc(OC)c(OC)cc3c(=O)[nH]2)nnc1-c1ccncc1,1.35%,
COc1ccc(CNc2cc(C)cc(C)c2)cc1OC,72.2%,
Cc1ccc(S(=O)(=O)N(C)CC(=O)NCC(c2ccc(F)cc2)N2CCOCC2)cc1 (stereo not given),,9.28 µM (active)
OC(CNCc1ccc(Cl)c(Cl)c1)c1ccccc1 (stereo not given),,5.86 µM (active)
O=C(NCCc1ccccc1)C1CCC(Cn2c(=O)c3ccccc3n(Cc3cccnc3)c2=O)CC1 (stereo not given),,11.7 µM (active)
CCn1nccc1C(=O)Nc1ccc(Cl)c(Cl)c1,28.2%,
COc1ccc(NS(=O)(=O)c2cc(NC(=O)/C=C/c3cc(OC)c(OC)c(OC)c3)ccc2N2CCCCC2)cc1,,1.17 µM (active)
CC(C)C(c1nnnn1CCc1ccccc1)N1CCN(C(=O)c2ccco2)CC1 (stereo not given),-24%,

SMILES,"activity change, negative = inhibition",Potency
COc1ccc(OC)c(C2N(c3ccccn3)C(=O)C3CCCN32)c1 (stereo not given),9.65%,
COc1cc(NS(=O)(=O)c2ccc3ccccc3c2)c2ncccc2c1,,4.15 µM (active)
COc1ccc(-c2c(-c3ccc(OC)cc3O)nc(C)nc2C(F)(F)F)cc1,,7.38 µM (active)
CCOCCCNC(=S)Nc1ccc2nc(N3CCN(CC)CC3)cc(C)c2c1,-7.67%,
O=C(CCC1CCCC1)N=C1SC2CS(=O)(=O)CC2N1Cc1ccccc1 (stereo not given),-0.261%,
CN(CCc1ccccn1)C(=O)c1ccc(OC2CCN(Cc3ccccn3)CC2)cc1,0.5%,
COc1ccc(C(=O)Nc2nncs2)c(OC)c1,81.1%,
O=C(Nc1cccc(S(=O)(=O)NC2=NCCC2)c1)C1CCCCC1,-2.52%,
COc1ccc(C(=O)Nc2ccccc2C(=O)N2CCN(c3ccccc3)CC2)cc1,-16.5%,
COc1ccc(C(=O)OCC(=O)NCCCc2ccccc2)cc1OC,7.29%,
Cc1ccc(C)c(NC(=O)CN(C)C(=O)c2ccc3ncsc3c2)c1,-3.05%,
O=S(=O)(c1ccccc1)N(Cc1cccc(F)c1)c1ccccc1,-19.3%,
COc1ccccc1C(=O)NC(CCSC)C(=O)NNC(=O)c1ccccc1C (stereo not given),6.75%,
COc1ccc(C(=O)Nc2ccccc2C(=O)NCc2ccco2)cc1,-8.26%,
c1ccc(-n2ncc3c(N4CCCC4)ncnc32)cc1,9.64%,
COc1ccc(C2/C(=C(/O)c3ccccc3)C(=O)C(=O)N2C)c(OC)c1 (stereo not given),9.99%,
COC(=O)CSc1nc2ccccc2c(=O)n1Cc1ccccc1,13.8%,
Cn1c(=O)c2c(nc(NCCNC(=O)c3ccco3)n2Cc2ccccc2F)n(C)c1=O,-25.8%,
COc1cc(OC)c(N2CC(C(=O)Nc3cc(Cl)ccc3N3CCOCC3)CC2=O)cc1Cl (stereo not given),,11.7 µM (active)
COc1ccc(S(=O)(=O)n2cnc3ccccc32)c(C)c1,-10.4%,
Cc1cc(C)cc(Oc2nc3c(C)cccn3c(=O)c2/C=C(\C#N)C(=O)NC2CCS(=O)(=O)C2)c1 (stereo not given),,13.1 µM (active)
CC(C)C(c1nnnn1C1CCCCC1)N1CCN(C(=O)c2ccco2)CC1 (stereo not given),-21.3%,
Cc1ccc(S(=O)(=O)N2CCOCC2)cc1NC(=O)COC(=O)c1cnccn1,10.8%,
O=C(NCC1CCCO1)c1ccc2ccccc2n1 (stereo not given),59.7%,
O=[N+]([O-])c1ccc(N2CCN(c3ccc(F)cc3)CC2)cn1,-14.1%,

SMILES,"activity change, negative = inhibition",Potency
Cc1nn(-c2ccccc2)c(C)c1NC(=O)CCl,,4.65 µM (active)
COc1ccc(C(=O)Nc2ccnn2C2CCN(Cc3ccncc3)CC2)cc1,24.7%,
Cc1nc(S(=O)(=O)c2ccc(Br)cc2)nc2c1CCC2,-12.4%,
Cc1ccsc1C(=O)NCCc1ccco1,314%,
OC(CN=c1sc2ccccc2n1CC(O)COc1ccccc1)COc1ccccc1 (stereo not given),,13.1 µM (active)
Cc1cc(N2CCN(c3ccccc3)CC2)nc(N2CCOCC2)n1,-20.2%,
N/C(=N\OC(=O)Cc1ccccc1[N+](=O)[O-])c1ccc(Br)cc1,-9.12%,
O=c1c2cc3c(=O)n(CC4CCCO4)c(=O)c3cc2c(=O)n1CC1CCCO1 (stereo not given),0.809%,
CN1C/C(=C/c2cccs2)C(=O)/C(=C\c2cccs2)C1,-48.2%,
CC(C)N(C(=O)Cn1cc(S(=O)(=O)CC(=O)N2CCOCC2)c2ccccc21)C(C)C,-2.29%,
COc1ccc(C(C(=O)NC2CCCCC2)N(C(=O)c2snc(C(N)=O)c2N)c2ccccc2OC)cc1 (stereo not given),,14.7 µM (active)
Cc1nnc(NC(=O)c2ccc3nccnc3c2)s1,43%,
O=C(O)CC(c1ccccc1F)N1Cc2ccccc2C1=O (stereo not given),16.6%,
Cc1ccc(C)c(S(=O)(=O)Nc2cc(C)on2)c1,10.4%,
CCOC(=O)CC1C(=O)NCCN1c1nc2c(C)cccn2c(=O)c1/C=C1\SC(=S)N(C(C)CC)C1=O (stereo not given),,8.28 µM (active)
COc1ccc(C2(CNC(=O)Cc3ccc(OC)c(OC)c3)CCCC2)cc1,17.5%,
Cc1ccc(S(=O)(=O)Nc2nc(C)cc(N/N=C/c3ccc(O)cc3)n2)cc1,29.3%,
COc1ccc(CC(NC(C)=O)C(=O)NC2CCN(C(=O)c3ccc(Cl)cc3)CC2)cc1 (stereo not given),-15.7%,
CCN(CC)c1ccc(S(=O)(=O)N2CCCCC2)cc1NC(=O)C1=COCCO1,,13.1 µM (active)
CCOc1ccc(C(C)=O)cc1COC(=O)CN1C(=O)NC2(CCCC2)C1=O,,13.1 µM (active)
COc1ccc(CC(=O)Nc2nc(-c3ccc(F)c(F)c3)cs2)cc1OC,-10.2%,
Clc1ccc2nc3c(c(-c4ccccc4)c2c1)CNCC3,,13.1 µM (active)
Cc1ccc(N(CC(=O)NC2CCCCC2)C(=O)CCCC(=O)Nc2ccccn2)c(C)c1,-13%,
CCCn1nc(NC(=O)C(C)C)c2cc3cc(OC)ccc3nc21,,11.7 µM (active)
CC1=C(C/C=C(\C)CCCC(C)CCCC(C)CCCC(C)C)C(=O)c2ccccc2C1=O (stereo not given),,10.7 µM (active)

SMILES,"activity change, negative = inhibition",Potency
COC(=O)C1=C(O)/C(=C/c2ccc(OCC(=O)Nc3ccccc3)cc2)N=C1C,-10.6%,
CCc1ccccc1NC(=O)NCCN1CCCCC1,-1.62%,
Cc1ccc(C(=O)NC2CCN(C(=O)Nc3ccccc3Cl)CC2)cc1,-7.87%,
O=c1c2c(nc3cc(-c4cccc(Cl)c4)[nH]n13)CCCC2,72.5%,
O=CN1CCN(C(=O)c2ccc3c(c2)OCO3)CC1,12.7%,
NC(=O)NC(CC(=O)NNC(=O)c1ccccn1)c1ccc(Cl)cc1 (stereo not given),-6.59%,
Nc1cc(=O)nc(SCc2ccccc2)n1Cc1ccco1,-0.468%,
COc1ccc(C(=O)OCC(=O)c2ccc(C)c(S(=O)(=O)N3CCOCC3)c2)cc1OC,-3.93%,
COc1ccccc1N(C)S(=O)(=O)c1ccc(C(=O)NC2CCCCCC2)cc1,0%,
CCc1ccc(Oc2coc3cc(O)ccc3c2=O)cc1,62.3%,
CCN(CC)c1ccc([N+](=O)[O-])c2cccnc12,7.92%,
CCOC(=O)CC1C(=O)NCCN1C(=O)COc1ccc(Br)cc1C (stereo not given),13.7%,
Cc1cc(C)nc(N/N=C/c2ccc([N+](=O)[O-])o2)n1,-1.43% [at 0.00184 µM],
NC(=O)CSC1=Nc2ccccc2C2=NC(CCC(=O)NCc3ccc(F)cc3)C(=O)N12 (stereo not given),16.7%,
COc1ccccc1NC(=O)CSc1nnc(C)n1CC1CCCO1 (stereo not given),0.849%,
CC(CN1CCOCC1)OC(=O)c1ccc(Cl)cc1Cl (stereo not given),2.65%,
COC(=O)c1ccc(COC(=O)CNC(=O)c2cccc(OC)c2)o1,16.9%,
CCOC(=O)CNc1nc(Cl)nc(Nc2ccc(OC)cc2OC)n1,122%,
Cc1ccc(-c2nnn(CC(=O)N(Cc3ccco3)C(C(=O)NC(C)(C)C)c3ccncc3)n2)o1 (stereo not given),,14.7 µM (active)
CC(C)Oc1ccc(S(=O)(=O)N2CCOCC2)cc1NC(=O)C1CSC2(C)CCC(=O)N12 (stereo not given),,9.28 µM (active)
CC(CC(=O)Nc1ccc(F)cc1F)S(=O)(=O)c1ccc2c(c1)NC(=O)CO2 (stereo not given),3.89%,
CCOc1ccc(OCC(=O)Nc2c3c(nn2C(C)(C)C)CS(=O)(=O)C3)cc1,1.09%,
CCC/C(=N\O)c1c[nH]c2ccccc12,40%,
CN(C)C(=O)CCC(=O)N1CCCCC1C(=O)Nc1ccc(Oc2ccccc2F)cc1 (stereo not given),27.6%,
COc1cccc(CNC(=O)CCC2CCCN(C(=O)c3ccc(F)c(Cl)c3)C2)c1 (stereo not given),-19%,
